Results as given in PubChem BioAssay (NCI).
Several values for one entry are separate records, joined by “and”; a condition that tells them apart may be missing. Identical values can stand only once. This is part of a sample that, as a whole, favours compounds with a hit. Of some 83,000 tested, about 20% had one in any assay.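 48-hour exposure, single concentration, 96-well plates; percent growth endpoint where 0 means no net growth. Active: below 10.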 Activity calls are given as the source filed them.

Key:
Test in all cases: NCI-60 one-dose screen, 48 h (100 = growth as untreated, 0 = no growth, -100 = all killed)
Details in all cases: 10 µM unless noted
NCI-H23 lung = system: NCI-H23 lung
NCI-H226 lung = system: NCI-H226 lung
NCI-H322M lung = system: NCI-H322M lung
HOP-62 NSCLC = system: HOP-62 NSCLC
NCI-H460 lung = system: NCI-H460 lung
HOP-92 NSCLC = system: HOP-92 NSCLC
NCI-H522 lung = system: NCI-H522 lung
A549/ATCC NSCLC = system: A549/ATCC NSCLC
786-0 renal = system: 786-0 renal
COLO 205 colon = system: COLO 205 colon

Row | Compound | growth (NCI-H23 lung) | growth (NCI-H226 lung) | growth (NCI-H322M lung) | growth (HOP-62 NSCLC) | growth (NCI-H460 lung) | growth (HOP-92 NSCLC) | growth (NCI-H522 lung) | growth (A549/ATCC NSCLC) | growth (786-0 renal) | growth (COLO 205 colon)
1 | Cn1c(=O)n(-c2ccc(C(C)(C)C#N)cc2)c2c3cc(-c4cnc5ccccc5c4)ccc3ncc21 | 7.45% (active) and 15.4% (inactive) | 7.02% (active) and 9.42% (active) | 1.14% (active) and -0.589% (active) | 1.69% (active) and 3.34% (active) | 3.03% (active) and -9.04% (active) | -4.42% (active) | 2.87% (active) and -9.46% (active) | 0.549% (active) and -9.22% (active) | 0.54% (active) and -4.76% (active) | -25% (active) and -3.99% (active)
2 | O[C@H](c1cc(C(F)(F)F)nc2c(C(F)(F)F)cccc12)[C@@H]1CCCCN1 | 79.2% (inactive) and 77.8% (inactive) | 93.5% (inactive) and 58.9% (inactive) | 68.6% (inactive) and 52% (inactive) | 71.3% (inactive) and 74.6% (inactive) | 27.7% (inactive) and 23.6% (inactive) | 9.97% (active) and -8.33% (active) | 58.4% (inactive) and 22.8% (inactive) | – | 42.4% (inactive) and 56.6% (inactive) | 62.3% (inactive) and 60.5% (inactive)
3 | CN(Cc1ccccc1)Cc1ccccc1 | 96.6% (inactive) | 94.1% (inactive) | 81.3% (inactive) | 93% (inactive) | 110% (inactive) | 91.8% (inactive) | 97.3% (inactive) | – | 99.2% (inactive) | 105% (inactive)
4 | CC(C)CNC(=O)c1ccccc1C(=O)NC1(C(=O)NCC(C)C)CCCC1 | 100% (inactive) and 108% (inactive) | 99% (inactive) and 103% (inactive) | 112% (inactive) and 106% (inactive) | 102% (inactive) and 95.6% (inactive) | 108% (inactive) and 113% (inactive) | 117% (inactive) | 95.9% (inactive) | – | 107% (inactive) and 99% (inactive) | 102% (inactive) and 121% (inactive)
5 | COc1cc2c(c(OC)c1OC)-c1ccc(OC)c(=O)cc1[C@@H](NC(C)=O)CC2 | 24.4% (inactive) and 29.4% (inactive) and 12.6% (inactive) | 33.9% (inactive) and 13.1% (inactive) and 31% (inactive) | 47.7% (inactive) and 32.9% (inactive) and 36.1% (inactive) | 31.2% (inactive) and 24.6% (inactive) and 20% (inactive) | 4.46% (active) and 1.09% (active) and 2.92% (active) | 57.9% (inactive) and 14% (inactive) and 2.37% (active) | 15.4% (inactive) and -6.78% (active) and -64.2% (active) | – | 17.5% (inactive) and 9.25% (active) and 15.4% (inactive) | -36.4% (active) and 3.13% (active) and -47.6% (active)
6 | O=C1OC(Oc2ccc(Br)cc2)(c2ccccc2)c2ccccc21 (stereo unspecified) | 91.1% (inactive) and 80.5% (inactive) | 75.6% (inactive) and 83.7% (inactive) | 99.3% (inactive) and 127% (inactive) | 113% (inactive) and 107% (inactive) | 91.3% (inactive) and 87.8% (inactive) | 95.7% (inactive) and 65.6% (inactive) | 69% (inactive) | – | 101% (inactive) and 73.2% (inactive) | 105% (inactive) and 111% (inactive)
7 | Cc1ccc(NCSc2ccc(Cl)cc2)cc1 | 80.7% (inactive) and 93.2% (inactive) | 63.5% (inactive) and 103% (inactive) | 94.8% (inactive) and 94.6% (inactive) | 112% (inactive) and 87.8% (inactive) | 82.7% (inactive) and 93.8% (inactive) | 63% (inactive) | 29% (inactive) and 47.1% (inactive) | – | 39.1% (inactive) and 53.7% (inactive) | 81.6% (inactive) and 93.1% (inactive)
8 | C#CCN(C)Cc1ccccc1 | 106% (inactive) and 104% (inactive) | 91.6% (inactive) and 95.2% (inactive) | 99.3% (inactive) and 450% (inactive) | 93.5% (inactive) and 89.6% (inactive) | 110% (inactive) and 104% (inactive) | 100% (inactive) | 100% (inactive) and 92.5% (inactive) | – | 95.5% (inactive) and 70.4% (inactive) | 108% (inactive) and 122% (inactive)
9 | O=S(=O)(Nc1ccccc1)C1CCCCC1 | 98.6% (inactive) and 96.6% (inactive) | 106% (inactive) and 103% (inactive) | 103% (inactive) and 116% (inactive) | 107% (inactive) and 101% (inactive) | 112% (inactive) and 118% (inactive) | 113% (inactive) and 108% (inactive) | 84.5% (inactive) and 94.1% (inactive) | 98.7% (inactive) and 108% (inactive) | 105% (inactive) and 110% (inactive) | 102% (inactive) and 122% (inactive)
10 | C/C(=N\NC(=O)c1ccncc1)c1ccccc1O | 42.5% (inactive) and 30.4% (inactive) | 54.5% (inactive) and 58.8% (inactive) | 30.3% (inactive) and 20.7% (inactive) | 34.3% (inactive) and 33.7% (inactive) | 19.3% (inactive) and 14% (inactive) | 44.5% (inactive) and 36.7% (inactive) | 8.84% (active) | – | 31.4% (inactive) and 22.6% (inactive) | 13.9% (inactive) and 8.85% (active)
11 | c1ccc(NCc2ccc3c(c2)OCO3)cc1 | 100% (inactive) and 105% (inactive) | 103% (inactive) and 97.9% (inactive) | 114% (inactive) and 99.2% (inactive) | 93.7% (inactive) and 101% (inactive) | 105% (inactive) and 99.4% (inactive) | – | 91.1% (inactive) and 95.6% (inactive) | 103% (inactive) and 95.3% (inactive) | 102% (inactive) and 96.8% (inactive) | 113% (inactive) and 102% (inactive)
12 | N=C1N=C(N)CS1 | – | 96.9% (inactive) | – | 107% (inactive) | 103% (inactive) | 99.5% (inactive) | 103% (inactive) | 96.6% (inactive) | 103% (inactive) | 113% (inactive)
13 | CCN(CC)C(=O)c1cccnc1 | – | 110% (inactive) | 123% (inactive) | 119% (inactive) | 111% (inactive) | 117% (inactive) | 98.9% (inactive) | 102% (inactive) | 99.4% (inactive) | 115% (inactive)
14 | O=C1c2c(O)cc(O)cc2OC(c2ccc(O)c(O)c2)C1O (stereo unspecified) | – | 109% (inactive) | 126% (inactive) | 110% (inactive) | 107% (inactive) | 108% (inactive) | – | 105% (inactive) | – | 119% (inactive)
15 | Cc1ccc(-c2noc(CC(=O)c3ccc([N+](=O)[O-])cc3)n2)cc1 | 95.9% (inactive) | 92.9% (inactive) | 105% (inactive) | – | 103% (inactive) | 101% (inactive) | 95.2% (inactive) | 94.6% (inactive) | 99.6% (inactive) | 109% (inactive)
16 | Nc1ccccc1SC1CC(=O)N(c2cccc3ccccc23)C1=O (stereo unspecified) | 101% (inactive) | 83.6% (inactive) | 97% (inactive) | 90.5% (inactive) | 99.3% (inactive) | – | – | – | 101% (inactive) | 105% (inactive)
17 | Oc1c(CN2CCCCC2)ccc2cccnc12 | 79% (inactive) and 80.2% (inactive) | 63.8% (inactive) and 33.7% (inactive) | 36.5% (inactive) and 32.4% (inactive) | 52.1% (inactive) and 41.1% (inactive) | 21.1% (inactive) and 10.5% (inactive) | – | -3.86% (active) and 16.2% (inactive) | 43.6% (inactive) and 36% (inactive) | 11% (inactive) and 42.4% (inactive) | 66.7% (inactive) and 80.4% (inactive)

Row | Compound | growth (NCI-H23 lung) | growth (NCI-H226 lung) | growth (NCI-H322M lung) | growth (HOP-62 NSCLC) | growth (NCI-H460 lung) | growth (HOP-92 NSCLC) | growth (NCI-H522 lung) | growth (A549/ATCC NSCLC) | growth (786-0 renal) | growth (COLO 205 colon)
18 | c1ccc(N(c2ccccc2)c2ccccc2)cc1 | – | 104% (inactive) | 97.6% (inactive) | – | 111% (inactive) | 112% (inactive) | 95.9% (inactive) | 99% (inactive) | 97.9% (inactive) | 113% (inactive)
19 | N#C/C(=C/c1c(O)ccc2ccccc12)C(N)=O | 87.1% (inactive) | 89% (inactive) | 107% (inactive) | 81.1% (inactive) | 103% (inactive) | – | 76.4% (inactive) | 107% (inactive) | 83.6% (inactive) | 105% (inactive)
20 | OCc1ccccn1 | – | 102% (inactive) | 105% (inactive) | 115% (inactive) | 105% (inactive) | 108% (inactive) | 94.9% (inactive) | 102% (inactive) | 104% (inactive) | 127% (inactive)
21 | CC(O)Cn1cnc2c1c(=O)n(C)c(=O)n2C (stereo unspecified) | 96.7% (inactive) | 102% (inactive) | 96.6% (inactive) | 102% (inactive) | 118% (inactive) | – | – | 99.6% (inactive) | 102% (inactive) | –
22 | CC1(C)C2CCC1(CS(=O)(=O)O)C(=O)C2 (stereo unspecified) | – | – | – | 101% (inactive) | – | – | – | – | – | –
23 | CCC(=O)C(CC)c1cccc(OC)c1 (stereo unspecified) | – | 102% (inactive) | 101% (inactive) | 122% (inactive) | 107% (inactive) | 97.3% (inactive) | 102% (inactive) | 106% (inactive) | 103% (inactive) | 117% (inactive)
24 | N#CCCOc1ccccc1 | – | 110% (inactive) | – | 95.3% (inactive) | 105% (inactive) | 84.6% (inactive) | 87.7% (inactive) | 96.7% (inactive) | 98.2% (inactive) | 106% (inactive)
25 | COc1cc(C(=O)N/N=C/c2ccc(N(C)C)cc2)cc(OC)c1OC | 19.4% (inactive) | 71.9% (inactive) | – | 49% (inactive) | 3.54% (active) | 46.8% (inactive) | – | 18.4% (inactive) | 42.2% (inactive) | -25.7% (active)
26 | CC1=C(/C=C/C(C)=C/C=C/C(C)=C/C(=O)Nc2ccc(O)cc2)C(C)(C)CCC1 | – | 74.3% (inactive) | 101% (inactive) | 88.6% (inactive) | 27.7% (inactive) | 103% (inactive) | -47.6% (active) | 55.9% (inactive) | 52.8% (inactive) | 38.6% (inactive)
27 | Cc1c(Cl)cccc1NCN1C(=O)c2ccccc2C1=O | 102% (inactive) | 98.7% (inactive) | 99.8% (inactive) | 101% (inactive) | 108% (inactive) | – | 81.1% (inactive) | 99.1% (inactive) | 103% (inactive) | 105% (inactive)
28 | CC12CCC(CC1)C(C)(C)O2 | – | 104% (inactive) | 101% (inactive) | 110% (inactive) | 118% (inactive) | 105% (inactive) | 95% (inactive) | 102% (inactive) | 94.5% (inactive) | 110% (inactive)
29 | O=C(O)CSCc1nc2ccccc2[nH]1 | 95.7% (inactive) | 106% (inactive) | 117% (inactive) | 120% (inactive) | 105% (inactive) | – | 104% (inactive) | – | 103% (inactive) | –
30 | O=C=NC(c1ccccc1)(c1ccccc1)c1ccccc1 | – | 111% (inactive) | 104% (inactive) | 143% (inactive) | 111% (inactive) | 110% (inactive) | 90.2% (inactive) | 107% (inactive) | 95% (inactive) | 101% (inactive)
31 | CCCCCCCCCCCCOc1ccccc1C=O | 100% (inactive) | 95.4% (inactive) | 114% (inactive) | 85.3% (inactive) | 102% (inactive) | – | 91.3% (inactive) | – | 109% (inactive) | 109% (inactive)
32 | CCOC(=O)C(CNc1ccccc1)C(=O)OCC | 100% (inactive) | 95.2% (inactive) | 105% (inactive) | 90.1% (inactive) | 103% (inactive) | 85.6% (inactive) | – | – | 100% (inactive) | 106% (inactive)
33 | CCCCCCCCCCCCCCCCOc1ccc(C)cc1 | 98.2% (inactive) | 107% (inactive) | 111% (inactive) | – | 114% (inactive) | – | 104% (inactive) | 102% (inactive) | 107% (inactive) | 111% (inactive)
